Assay results reported in PubChem BioAssay (NCATS).
Inconclusive results are not listed. Where a call stands in place of a potency, no number is given. Unmarked numbers belong to inactive results. Activity calls are given as the source filed them. Calls follow the shape of the dose curve; as a rule, active = well fitted curve in the direction sought with a large enough effect; inconclusive = small, poorly fitted or top-dose-only effect, or another doubt; inactive = no such curve, though single readings can be large; an effect the other way counts as inactive or inconclusive.

How the values were obtained:
[1] = biological target: Aldehyde dehydrogenase, mitochondrial (Homo sapiens) (UniProt P05091); experiment: qHTS for Inhibitors of the Aldehyde Dehydrogenase Family (ALDH2) Primary screen (AID 2061308); conditions: ALDH2 enzyme inhibition qHTS, 1536-well; series mostly up to 56 µM; also: nearly all actives have a fitted effect of over 55% in size
[2] = biological target: Retinaldehyde dehydrogenase 3 (Homo sapiens) (UniProt P47895); experiment: qHTS for Inhibitors of the Aldehyde Dehydrogenase Family (ALDH1A3) Primary screen (AID 2061315); conditions: ALDH inhibition qHTS; series mostly up to 56 µM

SMILES	Potency [1]	Potency [2]	activity change, negative = inhibition [1]	activity change, negative = inhibition [2]
COc1ccc(-c2nc3ccc(Cl)cc3c(=O)n2Cc2ccccc2)cc1COc1ccc(NC(C)=O)cc1	inactive	inactive	–	–
CCn1cnc2c(Nc3cc(F)cc(F)c3)nc(C(=O)COc3c(F)c(F)cc(F)c3F)nc21	inactive	inactive	–	–
CC(=O)NC1CCN(c2nc(-c3ccc(Br)cc3)cs2)CC1	inactive	inactive	–	–
C[S+](=O)([O-])c1ccc(C(=O)OCC(=O)N2CCNC(=O)C2)cc1[N+](=O)[O-]	inactive	inactive	–	–
NS(=O)(=O)c1ccc(Nc2nc(-c3ccccc3)cs2)cc1	inactive	inactive	–	–
CC(C)=CCCC1(C)C2CCC1(C)C(O)C2 (stereo not given)	inactive	inactive	–	–
Cc1cc2c(s1)c1cnn(Cc3ccc(C)c(F)c3F)c(=O)c1n2C	inactive	inactive	–	–
Cc1ccsc1CNc1ncnc2ccc(-c3c(C)noc3C)cc12	inactive	inactive	–	–
Cc1ccc(C(=O)N2CCc3cc(-c4nc(NC(=O)Cc5ccc6c(c5)OCO6)sc4C)ccc32)cc1	inactive	inactive	–	–
C[C@H]1CC[C@@]2(OC1)O[C@H]1CC3[C@@H]4CC[C@@H]5C[C@@H](O[C@@H]6O[C@H](CO)[C@@H](O[C@@H]7O[C@@H](C)[C@H](O)[C@@H](O)[C@H]7O)[C@H](O)[C@H]6O[C@@H]6O[C@H](CO)[C@@H](O)[C@H](O)[C@H]6O)CC[C@]5(C)C4CC[C@]3(C)[C@H]1[C@@H]2C (stereo not given in full)	inactive	inactive	–	–
COc1ccc(-c2ccc3ncnc(N(C)Cc4csc(C)n4)c3c2)cc1OC	inactive	inactive	–	–
CC(=O)Nc1sc2c(c1-c1cccc(N(C)C)c1)CCNC2	inactive	inactive	–	–
Cc1cc2c(s1)c1cnn(Cc3cc(OC(F)(F)F)ccc3F)c(=O)c1n2C	inactive	inactive	–	–
COC(=O)c1ccc(-c2c(NC(C)=O)sc3c2CCNC3)cc1	inactive	inactive	–	–
O=S(=O)(Nc1cnc2ccccc2c1)c1ccc(NCc2cccc(Cl)c2O)cc1	inactive	inactive	–	–
Cc1ccc(OCCn2c(CCNC(=O)/C=C/c3ccccc3)nc3ccccc32)cc1	inactive	inactive	–	–
Cc1ccc(-c2ccc(CNc3nc(-c4ccccc4C(C)C)ncc3F)cc2)cn1	inactive	inactive	–	–
CCN1CCN(c2cccc(Nc3nn4c(=O)c5ccccc5nc4s3)c2)CC1	inactive	inactive	–	–
Cc1cc(C)nc(NC(=S)N2CCN(c3ncnc4sccc34)CC2)c1	inactive	inactive	–	–
FC(F)(F)c1ccc(-c2nc(NCc3ccc(-c4ccnc(C(F)(F)F)c4)cc3)c3ccccc3n2)cc1	inactive	inactive	–	–
CCCn1c(C)nc2c(NCCN(CC)CC)nc(C)nc21	inactive	inactive	–	–
CCC12CCCN3CCc4c(n(c5ccccc45)C(O)C1)C32 (stereo not given)	inactive	inactive	–	–
COc1cc2c(s1)c1cnn(Cc3ccccc3F)c(=O)c1n2C	inactive	inactive	–	–
CCCn1c(-c2ccc(F)cc2)nc2c(NCCN(C)C)nc(C)nc21	inactive	inactive	–	–
CCOC(=O)C1CCN(C(=O)C2(NC(=O)Nc3ccccc3Cl)CCC2)CC1	inactive	inactive	–	–
Cc1ccc(-c2ccc(=O)n(CC(=O)N(C)[C@@H](C)c3ccccc3)n2)cc1	inactive	inactive	–	–
CCOc1ccccc1-c1nnc2n1N=C(c1ccccc1OC)CS2	inactive	inactive	–	–

SMILES	Potency [1]	Potency [2]	activity change, negative = inhibition [1]	activity change, negative = inhibition [2]
CCC(=O)NC(c1cccs1)c1cc(Br)c2cccnc2c1O (stereo not given)	inactive	inactive	–	–
CCOc1ccc(CCNC(=O)c2cc3sccc3n2Cc2ccncc2)cc1OCC	inactive	inactive	–	–
O=C(Nc1ccc(F)c(C(F)(F)F)c1)Nc1nnc(-c2cccnc2)s1	inactive	inactive	–	–
Cc1cn2c(n1)Cc1ccc(Cl)cc1C(c1ccc(N)cc1)=N2	inactive	inactive	–	–
COc1cc(F)c(S(=O)(=O)N2CCN(S(=O)(=O)c3ccc(N)cc3)CC2)c(F)c1	inactive	inactive	–	–
N#CN1CCC(N[S+](=O)([O-])c2cccc(F)c2)CC1	inactive	inactive	–	–
O=C1CCCC2=C1C(c1cccc(C(F)(F)F)c1)N=C(Nc1nc3ccccc3o1)N2 (stereo not given)	inactive	inactive	–	–
O=C(Nc1nc(-c2ccccc2)cs1)c1ccccc1Cl	inactive	inactive	–	–
O=C(Cn1nc(-c2ccc(OC(F)(F)F)cc2)ccc1=O)NCCc1ccccc1	inactive	inactive	–	–
CCN(CC)CCCCn1c(-c2ccccc2)nc2c(Nc3ccccc3)nc(C)nc21	inactive	inactive	–	–
COc1cccc(C2c3c(ncn(-c4cccnc4)c3=N)Oc3ccc4ccccc4c32)c1 (stereo not given)	inactive	inactive	–	–
CN(Cc1cccs1)c1ncnc2ccc(-c3ccc4cn(C)nc4c3)cc12	inactive	inactive	–	–
O=C1c2ccccc2C(=O)N1c1cnc2ccccc2c1	inactive	inactive	–	–
Cc1ccc(S(=O)(=O)Nc2cncc(C(=O)Nc3nc(-c4ccccc4)cs3)c2)cc1	inactive	inactive	–	–
CCN1CCN(C(=S)c2ccc(O)cc2)CC1	inactive	inactive	–	–
O=C1CCc2cc(S(=O)(=O)Nc3ccc(F)c(Cl)c3)c(F)cc2N1	inactive	inactive	–	–
CN(C)c1ccccc1-c1csc(N2CCC(C(N)=O)CC2)n1	inactive	inactive	–	–
CC(C)c1ccccc1-c1nc(NCc2ccc(-c3cccnc3)cc2)c2ccccc2n1	inactive	inactive	–	–
N#Cc1cc(NC(=O)Nc2nnc(-c3ccncc3)s2)ccc1Cl	inactive	inactive	–	–
CN(C(=O)c1cccs1)c1cccnc1	inactive	inactive	–	–
O=C(Nc1ccc(-c2ccccc2)nc1)c1cccs1	inactive	inactive	–	–
Cc1ccnc(NC(=S)NCCNc2cccc(C(F)(F)F)c2)c1	inactive	inactive	–	–
CCc1cccc(CC)c1NC(=O)c1nn(C)c2c1CCc1cnc(Nc3ccc(C(=O)NC4CCN(C)CC4)cc3OC(F)(F)F)nc1-2	inactive	inactive	–	–
O=C(Nc1ccc2ccccc2c1)Nc1nnc(-c2ccccc2Cl)s1	inactive	inactive	–	–
C/C=C1\[C@H](O[C@@H]2O[C@H](CO)[C@@H](O)[C@H](O)[C@H]2O)OC=C2C(=O)OCCc3ccc(O)c(c3)Oc3ccc(cc3)CCOC(=O)C[C@H]21	inactive	inactive	–	–
Cc1ccccc1-c1csc2ncnc(Sc3nnnn3C)c12	inactive	inactive	–	–
COc1ccccc1-c1csc2ncnc(Sc3nnnn3C)c12	inactive	inactive	–	–

SMILES	Potency [1]	Potency [2]	activity change, negative = inhibition [1]	activity change, negative = inhibition [2]
COc1cccc(-c2ccc3ncnc(NCc4cccc(F)c4)c3c2)c1	inactive	inactive	–	–
Cc1ccc2nc3sc(C(=O)N4CCC(C(N)=O)CC4)cc3cc2c1	inactive	inactive	–	–
Cc1ccc(-c2nnc(N3CCC(C(N)=O)CC3)s2)cc1	inactive	inactive	–	–
Cc1cccc(NS(=O)(=O)c2ccc3c(c2)CCC(=O)N3)c1	inactive	inactive	–	–
Cc1ccc(S(=O)(=O)Nc2cnccc2C(=O)NCc2ccccc2)cc1	inactive	inactive	–	–
Cn1nnnc1Sc1ncnc2scc(-c3ccccc3Cl)c12	inactive	inactive	–	–
FC(F)(F)c1ccccc1-c1nc(NCc2ccc(-c3cccc(Cl)c3)cc2)c2ccccc2n1	inactive	inactive	–	–
Cc1cc(C)n2ncc(C(=O)Nc3ccc(Cl)c(Cl)c3)c2n1	inactive	inactive	–	–
Cc1ccc(OCCn2c3c(c4ccccc42)CCN(C(=O)C2CCCCC2)C3)cc1	inactive	inactive	–	–
CCC(=O)NC(c1cccs1)c1cc(Cl)c2cccnc2c1O (stereo not given)	inactive	inactive	–	–
CC1(C)CC[C@]23CO[C@@]4(CCC5[C@@]6(C)CC[C@H](O[C@@H]7OC[C@H](O[C@@H]8O[C@H](CO)[C@@H](O)[C@H](O)[C@H]8O)[C@H](O)[C@H]7O[C@@H]7O[C@H](CO)[C@@H](O[C@@H]8O[C@H](CO)[C@@H](O)[C@H](O)[C@H]8O)[C@H](O)[C@H]7O)[C@@](C)(CO)C6CC[C@@]5(C)[C@]4(C)C[C@H]2OC2OCC(O)C(O)C2O)C3C1 (stereo not given in full)	–	–	-1.32% [at 11.2 µM]	1.39% [at 11.2 µM]
Cc1cc(N[S+](=O)([O-])c2ccc(NC(=O)Cc3ccc(Cl)c([N+](=O)[O-])c3)cc2)no1	inactive	inactive	–	–
CCOc1ccc(CCNC(=O)C2COc3ccccc3O2)cc1OCC (stereo not given)	inactive	inactive	–	–
COc1ccccc1NS(=O)(=O)c1ccc2c(c1)CCC(=O)N2	inactive	inactive	–	–
Cc1ccsc1CN(C)c1ncnc2ccc(-c3ccc([C@@H](C)O)o3)cc12	inactive	inactive	–	–
Cn1nnnc1Sc1ncnc2scc(-c3ccc(N)cc3)c12	inactive	inactive	–	–
Cc1cn([C@H]2C[C@H](N[S+](=O)([O-])Cc3ccccc3)[C@@H](CO)O2)c(=O)[nH]c1=O	inactive	inactive	–	–
CC1(C)CC[C@]2(C(=O)O[C@@H]3O[C@H](CO[C@@H]4O[C@H](CO[C@@H]5O[C@H](CO)[C@H](O)[C@H](O)[C@H]5O)[C@@H](O)[C@H](O)[C@H]4O)[C@@H](O)[C@H](O[C@@H]4O[C@H](CO)[C@@H](O)[C@H](O)[C@H]4O)[C@H]3O)[C@H](O)C[C@]3(C)C(=CCC4[C@@]5(C)CC[C@H](O[C@@H]6OC[C@@H](O)[C@H](O)[C@H]6O)[C@@](C)(C(=O)O)C5CC[C@]43C)[C@@H]2C1 (stereo not given in full)	–	–	13.7% [at 11.2 µM]	11.1% [at 11.2 µM]
COc1ccc(CNC(=O)c2nc(S(=O)(=O)Cc3ccccc3)ncc2Cl)cc1	inactive	inactive	–	–
O=C(O)c1ccc(O)c2ncc(N3CCCCC3)cc12	inactive	inactive	–	–
Cc1ccc(-n2nc3c(N4CCCC(C(=O)NCc5ccccc5C)C4)nnc(C)c3c2C)cc1 (stereo not given)	inactive	inactive	–	–
O=C(OCC#CCSc1nnc(-c2cccc3ccccc23)o1)C1CCCC1	inactive	inactive	–	–
O=C1c2ccccc2C(=O)N1c1cc(=O)c2ccccc2[nH]1	inactive	inactive	–	–
O=C(Nc1ccc(F)c(C(F)(F)F)c1)Nc1cccc(-c2ccncc2)n1	inactive	inactive	–	–
C=C1C(=O)O[C@@H]2/C=C(\C)CC/C=C(/C=O)[C@H](OC)[C@@H](OC(=O)C(C)C)[C@@H]12	inactive	inactive	–	–
C=C(C)C(=O)O[C@H]1C[C@@](C)(O)C2(O)CCC(C)(/C=C3/OC(=O)C(COC)=C31)O2 (stereo not given in full)	inactive	inactive	–	–
